Several values for one entry are separate records, joined by “and”; a condition that tells them apart may be missing. Identical values can stand only once. Records with an inconclusive call do not appear. A call without a number means that no potency is given here. Unmarked numbers belong to inactive results. Activity calls are given as the source filed them. Calls follow the shape of the dose curve; as a rule, active = well fitted curve in the direction sought with a large enough effect; inconclusive = small, poorly fitted or top-dose-only effect, or another doubt; inactive = no such curve, though single readings can be large; an effect the other way counts as inactive or inconclusive.
What was measured:
[1] = Viability qHTS for spleen associated tyrosine kinase inhibitor (SYKi) naive MV4-11 cells (AID 1963823); also: nearly all actives have a fitted effect of over 40% in size; also: potency is read from the fitted curve at half-maximal effect
Method in brief: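 Compounds were dispensed acoustically onto plates, MV4-11 cells (SYKi-naive) added at 500 per well, and plates incubated 72 hr at 37 C. CellTiter-Glo was added and luminescence measured after 10 min.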

[2] = Viability qHTS for spleen associated tyrosine kinase inhibitor (SYKi) drug resistant MV4-11 cells (AID 1963824); also: nearly all actives have a fitted effect of over 35% in size; also: potency is read from the fitted curve at half-maximal effect
Method in brief: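 CellTiter-Glo luminescence, read 10 min after reagent addition, reports viability after a 72 hr compound exposure. Cells are an MV4-11 line made resistant to SYK inhibition, seeded at 500 per well onto compound-containing plates.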

[3] = Quantitative highthroughput screen to assess conditional lethalithy of NOMO1 cells grown in RPMI1640 with untreated serum (RPMI+s) (AID 1963876); also: nearly all actives have a fitted effect of over 35% in size; also: potency is read from the fitted curve at half-maximal effect
Method in brief: (§1)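 Each medium arm—HPLM with 10% dialyzed FBS, or RPMI1640 with 5 mM glucose and 10% untreated or dialyzed FBS—was screened against an 11-point, 3-fold compound titration for 48 h at 37 °C, with CellTiter-Glo luminescence as endpoint.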

[4] = Quantitative highthroughput screen to assess conditional lethalithy of NOMO1 cells grown in RPMI1640 with dialyzed fetal bovine serum (RPMI+ds) (AID 1963877); also: nearly all actives have a fitted effect of over 30% in size; also: potency is read from the fitted curve at half-maximal effect; as to Viability: series mostly up to about 46 µM
Method in brief: as §1

[5] = Quantitative highthroughput screen to assess conditional lethalithy of NOMO1 cells grown in Human Plasma-Like Medium with dialyzed fetal bovine serum (HPLM+ds) (AID 1963878); also: nearly all actives have a fitted effect of over 35% in size; also: potency is read from the fitted curve at half-maximal effect
Method in brief: as §1

[6] = Quantitative highthroughput screen to assess conditional lethalithy of P12 Ichikawa cells grown in Human Plasma-Like Medium with dialyzed fetal bovine serum (HPLM+ds) (AID 1963879); conditions: Potency: viability; also: nearly all actives have a fitted effect of over 35% in size; also: potency is read from the fitted curve at half-maximal effect; as to Viability: series mostly up to about 46 µM
Method in brief: as §1

[7] = Quantitative highthroughput screen to assess conditional lethalithy of P12 Ichikawa cells grown in RPMI1640 with dialyzed fetal bovine serum (RPMI+ds) (AID 1963880); conditions: Potency: P12-Ichikawa viability; also: nearly all actives have a fitted effect of over 35% in size; also: potency is read from the fitted curve at half-maximal effect
Method in brief: as §1

[8] = Quantitative highthroughput screen to assess conditional lethalithy of P12 Ichikawa cells grown in RPMI1640 with untreated serum (RPMI+s) (AID 1963881); conditions: Potency: viability; also: nearly all actives have a fitted effect of over 35% in size; also: potency is read from the fitted curve at half-maximal effect; as to Viability: series mostly up to about 46 µM
Method in brief: as §1

[9] = Quantitative highthroughput screen to assess conditional lethalithy of SEM cells grown in RPMI1640 with unreated serum (RPMI+s) (AID 1963883); also: nearly all actives have a fitted effect of over 35% in size
Method in brief: as §1

[10] = Quantitative highthroughput screen to assess conditional lethalithy of SEM cells grown in RPMI1640 with dialyzed fetal bovine serum (RPMI+ds) (AID 1963884); also: nearly all actives have a fitted effect of over 35% in size; also: potency is read from the fitted curve at half-maximal effect; as to Viability: series mostly up to about 46 µM
Method in brief: as §1

[11] = Cellular viability qHTS for adrenocortical cancer (ACC) cell line SW-13 (AID 1963989); conditions: SW-13 ACC cells viability, CellTiter-Glo, 48 h; activity (max response): active compounds read low; also: nearly all actives have a fitted effect of over 65% in size; also: potency is read from the fitted curve at half-maximal effect;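 as to activity (max response): cells grown in serum-free medium with ITS supplement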
Method in brief: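 48 h treatment, SW-13 in ITS/DMEM serum-free; doses up to 46 uM; readout CellTiter-Glo luminescence; curve fit four-parameter logistic.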

[12] = Cellular viability qHTS for adrenocortical cancer (ACC) cell line NCI-H295R (AID 1963990); also: nearly all actives have a fitted effect of over 60% in size; also: potency is read from the fitted curve at half-maximal effect
Method in brief: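 Compound titrations (up to 46 uM final) are applied to NCI-H295R cultures for 48 h at 37C. Viable cell number is estimated by CellTiter-Glo signal, normalised to DMSO and doxorubicin controls.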

[13] = Quantitative highthroughput screen to assess conditional lethalithy of SEM cells grown in Human Plasma-Like Medium with dialyzed fetal bovine serum (HPLM+ds) (AID 1963882); also: nearly all actives have a fitted effect of over 35% in size; also: potency is read from the fitted curve at half-maximal effect; as to Viability: series mostly up to about 46 µM
Method in brief: as §1

| SMILES | Potency [1] | Potency [2] | Potency [3] | Potency [4] | Potency [5] | Potency [6] | Potency [7] | Potency [8] | Potency [9] | Potency [10] | activity (max response) [11] | Potency [12] | Potency [13] | Potency [11] |
| --- | --- | --- | --- | --- | --- | --- | --- | --- | --- | --- | --- | --- | --- | --- |
| COc1ccc(-c2ccc3cc(C(=O)O)ccc3c2)cc1C12CC3CC(CC(C3)C1)C2 | 211 nM (active) | 1.32 µM (active) | inactive | inactive | inactive | inactive | inactive | inactive | inactive | inactive | -2.5% and -9.37% | inactive | – | – |
| Cc1cc(C(C)Nc2ccccc2)c2nc(N3CCOCC3)cc(=O)n2c1 (stereo unspecified) | 9.2 µM (active) and 5.9 µM (active) | 10.3 µM (active) and 9.34 µM (active) | inactive | inactive | inactive | inactive | inactive | inactive | – | – | -14.6% | inactive | inactive | – |
| Nc1ncnc2c1ncn2[C@@H]1O[C@H](CO)[C@@H](O)[C@@H]1O | inactive | inactive | 9.35 µM (active) | 8.33 µM (active) | 5.9 µM (active) | 7.43 µM (active) | 14.8 µM (active) | 6.62 µM (active) | – | inactive | – | – | inactive | – |
| CC(NCCc1ccc(O)cc1)C(O)c1ccc(O)cc1 (stereo unspecified) | inactive | inactive | inactive | inactive | inactive | inactive | inactive | inactive | – | – | -9.55% | inactive | inactive | – |
| O=c1cc(-c2cccc3c2Sc2ccccc2S3)oc(N2CCOCC2)c1 | 6.51 µM (active) and 16.6 µM (active) | 5.8 µM (active) and 9.34 µM (active) | inactive | inactive | inactive | inactive | inactive | inactive | inactive | – | – | 25.1 µM (active) | inactive | – |
| CC(O)C1C(=O)N2C(C(=O)O)=C(SC3CNC(C(=O)N(C)C)C3)C(C)C12 (stereo unspecified) | inactive | inactive | inactive | inactive | inactive | inactive | inactive | inactive | – | inactive | – | – | inactive | – |
| CCNc1cc(NC2CCC(O)CC2)nc(Nc2ccc3c(ccn3Cc3ccccc3)c2)n1 (stereo unspecified) | 8330 nM (active) | 14.6 µM (active) | inactive | inactive | inactive | inactive | inactive | inactive | – | – | -9.82% | inactive | inactive | – |
| COc1ccc(C2CNC(=O)C2)cc1OC1CCCC1 (stereo unspecified) | 525 nM (active) | inactive | inactive | inactive | inactive | inactive | inactive | inactive | – | inactive | 1.73% and 4.14% | inactive | inactive | – |
| O=C(O)Cc1cccc(OCCCN(Cc2cccc(C(F)(F)F)c2Cl)CC(c2ccccc2)c2ccccc2)c1 | 20900 nM (active) | 16.6 µM (active) | inactive | inactive | inactive | inactive | inactive | inactive | – | inactive | – | 22.4 µM (active) | inactive | – |
| Oc1ccc(C2=Cc3ccc(O)cc3OC2)cc1 | 417 nM (active) | 0.366 µM (active) | 9.35 µM (active) | 11.8 µM (active) | 9.35 µM (active) | 2.96 µM (active) | 2.64 µM (active) | 2.96 µM (active) | – | 3.72 µM (active) | – | 11.2 µM (active) | 2.96 µM (active) | 7.08 µM (active) |
| COC(=O)N1CC2(CC2)C[C@H](C(=O)NO)[C@H]1C(=O)N1CCN(c2ccccc2)CC1 | inactive | inactive | 0.524 µM (active) | 3.31 µM (active) | 0.295 µM (active) | 0.331 µM (active) | 1.05 µM (active) | 2.34 µM (active) | – | 0.66 µM (active) | -14.2% | inactive | 1.17 µM (active) | – |
| CCN(CC)CCNC(=O)c1ccc2nc(-c3ccccc3)c(-c3ccc(CN4CCC(n5c(=O)[nH]c6ccccc65)CC4)cc3)nc2c1 | 2.06 µM (active) and 3.32 µM (active) | 2.59 µM (active) and 3.32 µM (active) | 8.33 µM (active) | 11.8 µM (active) | 2.35 µM (active) | 2.35 µM (active) | 2.64 µM (active) | 4.69 µM (active) | – | 0.166 µM (active) | – | 3.98 µM (active) | 0.166 µM (active) | 6.31 µM (active) |
| CC(C)C[C@@H](N)[C@H](O)C(=O)N[C@H](C(=O)N[C@H](C(=O)N[C@@H](CC(=O)O)C(=O)O)C(C)C)C(C)C | inactive | inactive | inactive | inactive | inactive | inactive | inactive | inactive | inactive | – | -8.42% | inactive | – | – |
| C[C@H](CCC(=O)O)[C@H]1CCC2C3C[C@H](O)[C@@H]4C[C@H](O)CC[C@]4(C)C3CC[C@@]21C (stereo partly specified) | inactive | inactive | inactive | inactive | inactive | inactive | inactive | inactive | inactive | – | 1.86% | – | – | – |

— PubChem BioAssay (NCATS)
